The record followed here is PubChem BioAssay (NCATS).

Values joined by “and” are separate entries in the source; they are usually repeats but may differ in a detail not shown here. Equal entries are not always repeated. Results filed as inconclusive are left out. Some compounds were tested as several samples or in several runs, with calls that do not always agree. Active and inactive are the calls of the source. Calls follow the shape of the dose curve; as a rule, active = well fitted inhibition curve with a large enough effect; inconclusive = small, poorly fitted or top-dose-only effect; inactive = flat fitted curve, though single readings scatter.
% is scaled to controls: 0 for no effect and ±100 for the full control effect; potency is read from the fitted curve at half-maximal effect.

The test system of this assay is HEK293. Kind of assay: Cytotoxic Profiling of Annotated Libraries Using Quantitative High-Throughput Screening (AID 1296008). Also: nearly all actives have a fitted effect of over 60% in size. To be noted: Five cell lines viability, CellTiter-Glo ATP luminescence, 48-72 h; max response: active compounds read low. An excerpt: Cell-based phenotypic screening is a commonly used approach to discover biological pathways, novel drug targets, chemical probes and high-quality hit-to-lead molecules. Many hits identified from high-throughput screening campaign are ruled out through a series of follow-up potency, selectivity/specificity, and cytotoxicity assays. Prioritization of molecules with little or no cytotoxicity for a more in-depth downstream evaluation influence the future direction of projects, so cytotoxicity profiling of the screening libraries at early stage is essential for increasing the likelihood of candidate success. […] For the annotated library, we also examined the primary targets and mechanistic pathways regularly associated with cell death. To our knowledge, this is the first study to use high-throughput screening to profile large libraries for cytotoxicity assessment in both normal and cancer cell lines. In summary, the results generated here constitutes a valuable resource for the scientific community and provides insight on identifying cytotoxic compounds with particular mechanisms of action, and prioritizing compounds with suitable cytotoxicity profile for further evaluation.
A pintool (Kalypsys) was used to transfer 23 nL of compound solution to the 1536-well assay plates. After 48 or 72 hr incubation at 37 degree Celsius, 5% CO2 and 95% humidity, 2.5 uL of CellTiter-Glo (Promega) was dispensed into each well using a dispenser (Aspect Automation, St. Paul, MN) with solenoid valves (Lee Valves, Westbrook CT). Plates were left at room temperature for 10 min before imaging the ATP-coupled luminescence using a ViewLux microplate imager (PerkinElmer, Waltham, MA).
As for `NC(=O)N1c2ccccc2CC(=O)c2ccccc21`, the result was inactive.

Consider `CN(Cc1cc(Br)cc(Br)c1N)C1CCCCC1`, for which the outcome was inactive.

Regarding `COc1nc(N)nc2c1ncn2[C@@H]1O[C@H](CO)[C@@H](O)[C@@H]1O`, the molecule was classed as inactive.

For `Cn1nnc2c(C(N)=O)ncn2c1=O`, the max response is 1.76% (inactive) and -7.24% (inactive).

On to `CCN(CC)CCn1c(=O)c(Cc2ccc(OC)cc2)nc2ccccc21`, for which the max response was -12.9% (inactive).

In the case of `COc1cc2nc(N3CCCN(C)CC3)nc(NC3CCN(Cc4ccccc4)CC3)c2cc1OC`, the Potency is 6.62 µM (active).

Take `CC(C)(Sc1cc(C(C)(C)C)c(O)c(C(C)(C)C)c1)Sc1cc(C(C)(C)C)c(O)c(C(C)(C)C)c1`: the max response is 2.23% (inactive) and the result was inactive.

Take `O=C(O)CSCC(=O)NC1CCSC1=O` (stereo unspecified): the max response is -6.58% (inactive) and the outcome was inactive.

As for `CNC(=O)c1cc(Oc2ccc(NC(=O)Nc3ccc(Cl)c(C(F)(F)F)c3)cc2)ccn1`, the Potency is 7.43 µM (active) and 5.8 µM (active).

For `COc1cc2ncnc(Nc3cccc(Cl)c3)c2cc1OC`, the Potency was 0.372 µM (active).

On to `CCCOc1ccc(C(=O)OCCN(CC)CC)cc1N`, for which the molecule was classed as inactive and the max response is -0.795% (inactive).

Take `C[C@@H](NCCCc1cccc(C(F)(F)F)c1)c1cccc2ccccc12`: the Potency is 15 µM (active) and the max response is -18.5% (inactive).

Turning to `COc1ccc2c(c1)c(CC(=O)OCC(=O)O)c(C)n2C(=O)c1ccc(Cl)cc1`, the max response was -16.6% (inactive) and the molecule was classed as inactive.

`OCc1ccc(-c2nn(Cc3ccccc3)c3ccccc23)o1`: the Potency was 14.8 µM (active).

Consider `N[C@@H](C(=O)N[C@@H]1C(=O)N2C(C(=O)O)=C(Cl)CS[C@H]12)c1ccccc1`, for which the molecule was classed as inactive.

For `CC(C)C1CCC(C(=O)N[C@H](Cc2ccccc2)C(=O)O)CC1` (stereo partly specified), the max response was -0.795% (inactive) and -11.5% (inactive).

Take `COc1ccc(C(=O)CC(=O)c2ccc(C(C)(C)C)cc2)cc1`: the max response was 1.8% (inactive) and the result was inactive.

For `CCn1cc(C(=O)O)c(=O)c2cc(F)c(N3CCN(C)CC3)cc21`, the call was inactive and the max response was 0.679% (inactive).

For `CCC(=O)O[C@]1(C(=O)CCl)[C@@H](C)C[C@H]2[C@@H]3CCC4=CC(=O)C=C[C@]4(C)[C@@]3(F)[C@@H](O)C[C@@]21C`, the max response is -0.886% (inactive).

As for `Cn1c(=O)c2c(ncn2CC(O)CO)n(C)c1=O` (stereo unspecified), the max response is -3.34% (inactive) and -13.7% (inactive).

Consider `CN(C)CCc1c[nH]c2ccc(C[C@H]3COC(=O)N3)cc12`, for which the max response was 4.33% (inactive) and -3.7% (inactive); the Potency was 4.18 µM (active).

As to `CCN[C@H]1C[C@H](C)S(=O)(=O)c2sc(S(N)(=O)=O)cc21`, the max response is -5.09% (inactive) and the call was inactive.

In the case of `COc1ccc2cc3[n+](cc2c1OC)CCc1cc2c(cc1-3)OCO2`, the Potency is 1.33 µM (active) and 1.05 µM (active).

As to `CN(CCOc1ccc(CC2SC(=O)NC2=O)cc1)c1ccccn1` (stereo unspecified), the max response is 2.68% (inactive) and the result was inactive.

Turning to `COC(=O)Nc1nc2ccc(C(=O)c3ccccc3)cc2[nH]1`, the max response is -90.7% (inactive).

On to `NC(=O)c1cccc(N)c1`, for which the max response was -4.67% (inactive).

Take `CCN(C)C(=O)Oc1cccc([C@H](C)N(C)C)c1`: the call was inactive and the max response was -9.47% (inactive).

Regarding `CCC(=O)O[C@]1(C(=O)SCF)[C@H](C)C[C@H]2[C@@H]3C[C@H](F)C4=CC(=O)C=C[C@]4(C)[C@@]3(F)[C@@H](O)C[C@@]21C`, the max response was 1.44% (inactive) and 1.99% (inactive).

Regarding `COc1ccccc1OCC(O)COC(N)=O` (stereo unspecified), the result was inactive and the max response was 2.15% (inactive).
